Bioassay records: PubChem, National Center for Advancing Translational Sciences (NCATS)
Tau fluor cs: counter-screen for tau fibril formation inhibitors; tau K18 P301L Alexa594 fluorescence, heparin fibrillization; Potency, µM (series often up to 57.7 µM), for the others: top-dose activity change, negative = decrease; 0.93% of 280,000 active; AID 1463; also: potency is read from the fitted curve at half-maximal effect; nearly all actives have a fitted effect of over 55% in size
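Human K18 P301L tau (15 uM unlabeled plus 0.24 uM Alexa 594-labeled, final) in 100 mM sodium acetate pH 7 was mixed with compound and 20 uM heparin and incubated 6 hr at 37 C.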
FBPA coupling cs: coupling enzyme interference in Giardia aldolase counter-screen; coupling enzyme system counterscreen, AmpLite Red fluorescence; 0.67% of 290,000 active; activity change, negative = inhibition, % at 58.2 µM, hits read low; in the data active = activity change below about -30%
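Counterscreen of the coupled detection system alone, without aldolase: glyceraldehyde-3-phosphate coupling enzymes plus AmpLite Red readout. Compounds at 57.5 uM final, 10 min RT preincubation, 20 min RT reaction, fluorescence 525/598 nm.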
Sfp PPTase inh: inhibitors of Bacillus subtilis Sfp phosphopantetheinyl transferase. Q9F4F7. Biochemical Sfp PPTase activity, qHTS. Potency, µM, without a hit: largest response in the series, negative = inhibition, most hits filed as inhibitors. 3.5% of 310,000 active. AID 1490;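 also: the enzyme is Sfp with the accession as filed and its product quenches rhodamine fluorescence; potency is read from the fitted curve at half-maximal effect; 0% = enzyme reaction without inhibitor and -100% = no enzyme wells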
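Buffer: 50 mM Hepes-Na pH 7.6, 10 mM MgCl2, 0.01% Nonidet P-40, 0.01% BSA. Enzyme 15 nM, pre-exposed to compound 15 min; substrates then added and fluorescence change tracked over 30 min.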
Tau FP inhib: blocks human tau fibril formation measured by polarization; AID 1468; 0.39% of 280,000 active; Potency, µM (series often up to 57.7 µM), inactives show at the top dose activity, negative = inhibition, actives largely listed as inhibitors; K18 P301L tau heparin fibrillization, Alexa594 FP, 6 h; P10636; also: potency is read from the fitted curve at half-maximal effect; nearly all actives have a fitted effect of over 55% in size
Target sequence (P10636 561-689 P618L limits assumed): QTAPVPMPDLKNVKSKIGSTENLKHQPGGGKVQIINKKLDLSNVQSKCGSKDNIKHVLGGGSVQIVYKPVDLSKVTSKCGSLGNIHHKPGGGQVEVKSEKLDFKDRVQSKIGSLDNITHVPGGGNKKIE
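Quantitative HTS format: compounds meet 15 uM recombinant K18 P301L tau and Alexa 594-tau tracer in 100 mM sodium acetate pH 7; 20 uM heparin triggers fibrillization at 37 C over 6 hr; FP gives the signal.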
KDM4E inh: inhibitors of human JMJD2E histone demethylase; Potency, µM (doses to about 57.1 µM), for inactives: at the highest dose activity change, negative = inhibition, usual class: inhibitors; JMJD2E catalytic domain, FDH-coupled NADH fluorescence (FDH is formaldehyde dehydrogenase); 1.6% of 230,000 active; AID 2147; active = well fitted inhibition curve with a large enough effect, not every such curve was filed as active; inconclusive = small, poorly fitted or top-dose-only effect, or another doubt; inactive = no such curve, though single readings can be large or run the other way;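 also: potency is read from the fitted curve at half-maximal effect; 0% = wells with enzyme and -100% = buffer wells without enzyme; nearly all actives have a fitted effect of over 50% in size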
Target sequence (B2RXH2 1-337 limits assumed): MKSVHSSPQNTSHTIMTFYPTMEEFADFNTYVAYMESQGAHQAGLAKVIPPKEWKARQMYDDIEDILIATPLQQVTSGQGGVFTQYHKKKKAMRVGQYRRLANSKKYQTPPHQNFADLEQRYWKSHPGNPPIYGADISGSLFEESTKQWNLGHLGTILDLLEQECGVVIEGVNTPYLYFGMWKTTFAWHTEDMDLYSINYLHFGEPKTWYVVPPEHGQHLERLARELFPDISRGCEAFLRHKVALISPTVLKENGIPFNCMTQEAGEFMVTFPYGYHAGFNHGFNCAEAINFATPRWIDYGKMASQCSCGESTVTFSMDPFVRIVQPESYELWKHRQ
Tau fibril ThT: inhibitors of human tau fibril formation, thioflavin T binding | recombinant tau K18 P301L (four-repeat tau fragment), heparin-induced fibrillization, ThT fluorescence | Potency, µM (titrated, usually from 57.4 µM), without a hit: at the highest dose activity, negative = inhibition, most hits filed as inhibitors | 2.1% of 270,000 active; also: potency is read from the fitted curve at half-maximal effect; nearly all actives have a fitted effect of over 55% in size
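Tau K18 P301L fragment (15 uM unlabeled plus 0.24 uM Alexa 594-labeled) in 100 mM sodium acetate pH 7 with compound, fibrillization induced by 20 uM heparin for 6 hr at 37 C. Thioflavin T (30 uM) added, fluorescence read after 1 hr (ex 450, em 510 nm).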
* hit, by the source's call; ? = inconclusive; / = no result shown; [ ] = remark or other dose. An excerpt weighted towards active compounds, which were near 5.3% of everything screened. Unless noted, calls follow the shape of the dose curve; as a rule, active = well fitted curve in the direction sought with a large enough effect; inconclusive = small, poorly fitted or top-dose-only effect, or another doubt; inactive = no such curve, though single readings can be large; an effect the other way counts as inactive or inconclusive. Unless noted, % is scaled to controls: 0 for no effect and ±100 for the full control effect.

SMILES	Tau fluor cs	FBPA coupling cs	Sfp PPTase inh	Tau FP inhib	KDM4E inh	Tau fibril ThT
CCOc1ccccc1/C=N/Nc1nc(C)cc(=O)[nH]1	/	-5	-10%	/	/	/
COc1ccc(N2CCC(CNC(=O)Nc3cccc(OC)c3)C2)cc1 (stereo not given)	16µM*[quencher]	0	-1%	14%	-10%	?
COc1ccc(C(CC(=O)Nc2ccc(F)c(Cl)c2)N2Cc3ccccc3C2=O)cc1OC (stereo not given)	?	/	/	-13%	/	3%
CCN(CC)c1ccc(/C=N/n2c(=S)[nH]nc(C)c2=O)cc1	-21%	-2	79µM*	-3%	-4%	-10%
CS(=O)(=O)c1ccc(C(O)C(CO)NC(=O)C(Cl)Cl)cc1 (stereo not given)	-6%	5	11%	-5%	2%	-1%
CC(C)c1nc2sc(C(=O)O)c(N)c2c2c1CCCC2	3%	1	56µM*	-4%	-1%	-8%
CN(C)c1ccc(-c2ccc3ncnc(N(C)Cc4ccco4)c3c2)cc1	/	-10	-16%	/	/	/
Cc1nnsc1C(=O)N/N=C/c1ccc2ccccc2c1O	-20%	4	6%	?	22µM*	3.2µM*
COCCCNC(=O)c1ccc(-n2c(-c3ccccc3)cc3c2CCCCC3)cc1	?	/	/	18µM*	/	-5%
NC(=O)C1CCN(C2=C(NS(=O)(=O)c3ccccc3)C(=O)c3ccccc3C2=O)CC1	-27%	-31*	3%	5%	1%	?
CCc1ccccc1NC(=O)C(CC)Sc1nc2cc3c(cc2c(=O)n1Cc1ccco1)OCO3 (stereo not given)	1%	1	24%	-4%	4%	5%
N#CCCCN1C(=O)C(=C(C#N)C#N)c2ccccc21	?	-35*	-18%	?	-4%	32µM*
CCC(C(=O)OCC(=O)Nc1cccc(C(C)=O)c1)c1ccccc1 (stereo not given)	-19%	1	18%	-7%	-10%	-9%
O=C(Nc1ccccc1C(=O)OCc1cc(=O)n2ccsc2n1)c1cccc(F)c1	0%	/	/	-4%	/	5%
COc1cc(Nc2nn(-c3ccc(OC(F)(F)F)cc3)nc2C(C)=O)cc(OC)c1	-5%	/	/	3%	/	-8%
Cc1nnc(SCC2=C(C(=O)O)N3C(=O)C(NC(=O)Cn4nc(C(F)F)c(Cl)c4C)C3SC2)s1 (stereo not given)	-13%	0	-12%	-11%	-20%	?
CSc1cccc(Nc2cc(C(=O)NCCCN(C)c3ccccc3)c3ccccc3n2)c1	2.8µM*[quencher]	/	/	-7%	/	-7%
O=C(N/N=C/C=C\c1ccco1)c1cccnc1	-18%	-14	32µM*	?	-11%	?
COc1ccc(S(=O)(=O)c2c(N)n(Cc3ccco3)c3nc4ccccc4nc23)cc1	?	-3	56µM*	0%	?	?
CCOC(=O)c1c(N)sc2c1CCCC2	-17%	-1	?	?	?	?
O=C(CSc1ccc(-c2cccnc2)nn1)c1ccc([N+](=O)[O-])cc1	?	1	-30%	-5%	-18%	14µM*
CC(C)(C)C1CCc2onc(C(=O)Nc3sc4c(c3C(N)=O)CCCC4)c2C1 (stereo not given)	-21%	/	/	?	/	?
O=C(O)c1ccc2c(c1)C(=O)N([C@]1(C(=O)O)C[C@H]1c1ccccc1)C2=O	/	4	8%	/	/	/
O=c1cnnc(N/N=C/C2CC=CCC2)[nH]1 (stereo not given)	-11%	0	45µM*	-16%	-22%	-13%
CCC(=O)/C=C1\Sc2ccc(OC)cc2N1CC	-16%	-7	50µM*	9%	?	?
CN(C)C1CCc2[nH]c3ccc(NC(=O)c4ccc(F)cc4)cc3c2C1 (stereo not given)	/	-1	4%	/	/	/
CSc1nc(Nc2ccc(Cl)cc2)c(C#N)c(=O)[nH]1	/	6	21%	/	/	/
